# Screening data: PubChem BioAssay, several laboratories
# SKN-1 block – C. elegans SKN-1 inhibition. C. elegans VP596 Pgst-4::GFP/RFP ratio, acrylamide-induced, 24 h. inhibition, % at 21.8 µM. actives 0.49% (n = 360,000);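 active = interference check ratio from 0.5 to 1.5 plus GFP to RFP signal ratio inhibition reaching or exceeding a fixed threshold, cut at about 30% in these data, passing the limit was not always enough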
# EP2 antag – inhibitors of human EP2 prostaglandin E2 receptor. actives 0.52% (n = 260,000). C6 glioma cells expressing human EP2, cAMP TR-FRET; cells stimulated with saturating PGE2. inhibition, % at 25 µM. AID 1422. P43116;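 active = percent inhibition above 40 after rounding to a whole number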;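 note: rat C6 glioma host cells with rolipram phosphodiesterase inhibitor present; the protocol text gives 20 µM as final concentration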
# Target sequence (P43116 whole entry, looked up): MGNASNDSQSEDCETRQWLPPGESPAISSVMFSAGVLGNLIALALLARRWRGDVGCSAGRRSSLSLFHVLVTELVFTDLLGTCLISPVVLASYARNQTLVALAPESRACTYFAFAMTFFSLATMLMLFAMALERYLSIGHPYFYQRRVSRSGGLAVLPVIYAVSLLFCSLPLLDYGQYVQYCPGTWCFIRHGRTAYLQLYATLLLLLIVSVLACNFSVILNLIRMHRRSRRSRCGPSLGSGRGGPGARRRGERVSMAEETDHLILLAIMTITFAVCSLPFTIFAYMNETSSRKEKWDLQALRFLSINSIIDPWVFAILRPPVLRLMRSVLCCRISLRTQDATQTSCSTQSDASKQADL
# EP2 modulator – modulators of human EP2 prostaglandin E2 receptor | induction, % at 25 µM | P43116 | AID 940 | EP2-expressing cells, cAMP HTRF FRET, PGE2 co-stimulation | actives 0.83% (n = 260,000);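 active = compounds whose cAMP rise, as percent of the full-agonist control response, exceeds 60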;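 note: rat C6 glioma line stably carrying human EP2 under a CMV promoter; the protocol text gives 20 µM as final concentration; 100% = response of wells given 1 µM PGE2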
# NR1D1 modulator – Rev-erb alpha (human) modulation. Rev-erbα–FITC-DNA binding, fluorescence polarization, 90 min. activity, % at 10 µM. actives 0.79% (n = 370,000). AID 1259318;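 active = activity above about 14%, limit read from the data; passing the limit was not always enough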;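 note: 0% = DMSO wells with 35 nM protein and 100% = DMSO wells with 750 nM protein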
# RAM inhibit – inhibitors of the yeast RAM network; S. cerevisiae dse1pr::URA3 reporter, 5-FOA growth OD615, 2 d; analog-sensitive cbk1-as2 kinase mutant strain; inhibition, % at 50 µM; actives 1.8% (n = 190,000); AID 868;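 active = inhibition above a set limit, 3 SD over mean compound inhibition, cut at about 8.4% in these data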;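 note: 0% = DMSO-only wells with no growth and 100% = 10 µM 1-NA-PP1 full growth; inhibition rescues growth on 5-FOA so higher OD means more RAM inhibition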
# PG9 Ab binder – PG9 antibody binding by small molecule; TR-FRET gp120-PG9 antibody binding; inhibition, % at 6.7 µM; actives 0.43% (n = 360,000); in the data active = inhibition above about 8.5%
# Active calls of the source: *; x = no result given; ! = repeats disagree. An excerpt weighted towards active compounds, which were near 2.9% of everything screened.
SMILES,SKN-1 block,EP2 antag,EP2 modulator,NR1D1 modulator,RAM inhibit,PG9 Ab binder
Cc1cccc2cc(C(c3nnnn3Cc3ccc(F)cc3)N3CCCCC3)c(=O)[nH]c12 (configuration not stated),x,7.4,-14.1,x,x,x
O=C(C1CCN(c2ncnc3c2sc2cccc(F)c23)CC1)N1CCCC1,x,5.9,9.5,-4.8,x,-1.8
Cc1ccc2nc(NC(=O)C3=NN(c4ccccc4)C(=O)CC3)sc2c1,2.7,9.2,4.7,-5.0,1.9,0.7
O=C(/C=C/Nc1cccc(F)c1)c1ccco1,35.0,11.9,1.6,0.7,-1.0,-1.7
CCCC(c1nnnn1C(C)(C)CC)N(Cc1ccco1)Cc1cc2cc(C)c(C)cc2[nH]c1=O (configuration not stated),x,30.6,66.3*,x,x,x
Cc1nn(CC(=O)NCCCN2CCCC(C)C2)c(=O)c2cc3sccc3n12 (configuration not stated),x,x,-12.0,x,x,x
COc1ccccc1NC(=O)Cn1cnc2sc(C(=O)NCc3ccco3)c(C)c2c1=O,-3.6,2.1,-34.3,-4.1,9.4*,-0.2
COc1ccc(/C=C2\SC(=O)N(CC(=O)Nc3ccccc3O)C2=O)cc1OC,35.3*,x,x,5.3,x,-2.2
Cn1ccsc1=NC(=O)c1ccccc1F,8.1,8.9,28.2,-1.3,-1.4,1.2
CCOC(=O)C1=C(O)/C(=C/c2ccc(OCC(=O)O)c(OCC)c2)SC1=Nc1ccccc1,4.4,4.7,44.5,-7.8,10.3*,-1.1
Cc1cccc(-n2c(SCC(=O)OC(C)C)nnc2-c2cccnc2)c1C,x,7.8,-34.6,x,x,x
NC(=O)c1ccc[n+]([C@@H]2O[C@H](COP(=O)([O-])OP(=O)(O)OC[C@H]3O[C@@H](n4cnc5c(N)ncnc54)[C@H](OP(=O)(O)O)[C@@H]3O)[C@@H](O)[C@H]2O)c1,x,9.5,70.9*,x,x,x
CN(C)S(=O)(=O)Oc1cccc(C(=O)Nc2ccc(Cl)c(Cl)c2)c1,-0.4,39.7*,-63.3,8.7,9.9*,0.2
CCOC(=O)N1CCC(NC(=O)CCC(=O)N2CCOc3ccccc32)CC1,8.7,14.0,5.1,-8.1,0.9,15.3*
CCCn1c(SCC(=O)Nc2nc(C)cs2)nnc1-c1ccncc1,x,18.3,-4.9,x,x,x
COc1ccc(-c2cc(C(F)(F)F)nc(SCC(=O)Nc3ccc(C)cc3C)n2)cc1OC,x,12.0,-45.9,x,x,x
CCOc1ccc(NS(=O)(=O)c2ccc3[nH]cc(C(=O)NCC4CCCO4)c(=O)c3c2)cc1 (configuration not stated),13.7,11.7,-6.1,1.7,9.3*,-1.5
CCCOc1cc(C)c(S(=O)(=O)NCc2cccs2)cc1C,43.9*,x,x,4.8,x,-0.8
COC(=O)c1c(-c2ccccc2)noc1-c1ccccc1,45.4*,x,x,5.6,x,0.3
NC(=O)CN1CCN(c2ncccn2)CC1,x,7.0,-10.2,x,x,x
CCc1nn(CC(=O)OC(C)C)c(=O)c2cc3oc(C)cc3n12,x,7.1,-47.8,x,x,x
O=c1[nH]cnc2c1nc(NCc1ccccc1)n2C1O[C@@H](CO)[C@H](O)[C@@H]1O (some centres not stated),-1.0,x,x,-0.2,x,-0.7
CCCCC(=O)NCc1ccc2c(c1)cc(C)n2C,50.5*,4.9,-51.3,-3.4,3.6,2.1
COc1ccc(OC)c(N=c2ssnc2Cl)c1,3.8,77.3*,-69.6,4.9,-0.5,-3.0
CCOC(=O)C1=C(Cc2ccc(C)cc2)C(=O)c2ccccc2C1=O,x,10.9,31.8,-1.9,9.6*,0.5
SMILES,SKN-1 block,EP2 antag,EP2 modulator,NR1D1 modulator,RAM inhibit,PG9 Ab binder
CCOC(=O)CNc1c(-c2ccccc2)nc2cc(C)ccn12,x,15.9,-27.3,x,x,x
Cc1cnc(C(=O)N2CCCC(c3[nH]ncc3-c3ccncc3)C2)cn1 (configuration not stated),x,x,-18.6,x,x,x
COc1ccc2[nH]c(=O)c(CN(Cc3ccc4c(c3)OCO4)C(=O)Nc3ccccc3)cc2c1,x,4.5,-18.3,x,x,x
Cc1ccc(-c2c(C#N)c(N)n3c(nc4ccccc43)c2C#N)cc1,17.2,24.3,-8.8,-0.6,2.7,0.2
Cc1ccc(S(=O)(=O)/N=C(/NC(=S)Nc2ccccc2)c2ccccc2)cc1,23.0,11.7,24.1,6.0,-0.1,0.4
Cn1c(C(C#N)/C(=N\S(=O)(=O)c2cccs2)c2ccccc2)nc2ccccc21 (configuration not stated),1.2,9.9,4.1,3.8,9.6*,-2.1
N#CC(=Cc1cccs1)c1nc(-c2ccc(Cl)cc2)cs1,61.8*,x,x,5.6,x,-2.3
Oc1ccc(/C=C/c2nc(-c3ccccc3O)n(-c3ccccc3)n2)cc1,25.2,13.1,64.7*,8.6,2.6,-1.6
CC12CN3CC(C)(CN(C1)C3c1cn(Cc3ccccc3)c3ccccc13)C2O (configuration not stated),x,9.6,-54.5,x,x,x
CC(C)(C)c1ccc(CN2N=C(/C=C/c3ccccc3)CCC2=O)cc1,-0.6,7.6,41.7,2.8,9.8*,-3.7
O=C1C=CC(=O)N1CCNc1ncc(C(F)(F)F)cc1Cl,1.1,100.8*,-49.8,-1.7,-0.8,1.2
CC(=O)NC(Cc1ccccc1)C(=O)OCC(=O)c1ccc(Cl)cc1 (configuration not stated),-3.8,4.2,13.4,-4.2,0.1,1.5
COc1cc(C2C3=C(CCCC3=O)N(C)C3=C2C(=O)CCC3)cc(Cl)c1OCC(=O)O,x,4.1,9.5,x,x,x
CCc1cc2c3c(c(=O)oc2cc1O)CCCC3,20.1,23.0,32.6,-3.6,1.1,-0.2
Cc1cccc2cc(C(c3nnnn3C3CCCC3)N3CCCC3)c(=O)[nH]c12 (configuration not stated),x,13.9,-25.9,x,x,x
CCn1c2ccccc2n2c(=O)n(CC(=O)N3CCCCCC3)nc12,x,x,-24.3,x,x,x
CN1/C(=C\C(=O)CSc2cccc[n+]2[O-])C(C)(C)c2ccccc21,16.9,9.0,-32.0,3.4,-1.5,0.3
CC1=NOC(=O)/C1=C/c1ccc2c(c1)OCO2,5.6,61.2*,-66.2,-3.9,-1.1,2.1
Cc1ccccc1-c1noc(C(C)NC(=O)CCN2Cc3ccccc3C2=O)n1 (configuration not stated),x,8.0,-65.2,x,x,x
CCn1c(SCc2cccc(C(F)(F)F)c2)nnc1-c1ccco1,8.8,6.9,-3.1,-2.3,9.6*,-2.7
Cc1nn(-c2ccccc2)c2c1C(c1ccc(O)c(O)c1)N1C(=N2)C(Nc2ccccc2)=Nc2ccccc21 (configuration not stated),24.8,23.6,-2.2,-0.4,0.0,0.8
CCOc1ccc(-c2nnc3sc(COc4ccccc4)nn23)cc1,-11.8,3.7,-44.4,9.0,2.7,-0.2
CCc1ccc2[nH]c(=O)c(C(c3nnnn3C3CCCC3)N3CCc4ccccc4C3)cc2c1 (configuration not stated),x,7.7,5.0,x,x,x
c1ccc2sc(SCN(C3CCCCC3)C3CCCCC3)nc2c1,x,43.4*,20.9,x,x,x
